In paper PMC7862700, “An all-to-all approach to the identification of sequence-specific readers for epigenetic DNA modifications on cytosine” one finds binding signal data, which are given here for 1 sequence.

Common to all, as to test: DAPPL (digital affinity profiling via proximity ligation, sequencing); 10 mM Tris-HCl pH 7.5, 50 mM NaCl, 1 mM DTT, 4% glycerol, room temperature, 30 min; GST-TFs on glutathione beads, 16-mer random dsDNA library, 0.1% formaldehyde crosslink after washing; high values mean tight binding
The target of one assay is T1, FEV (Homo sapiens, UniProt Q99581 1-238).
T1 sequence: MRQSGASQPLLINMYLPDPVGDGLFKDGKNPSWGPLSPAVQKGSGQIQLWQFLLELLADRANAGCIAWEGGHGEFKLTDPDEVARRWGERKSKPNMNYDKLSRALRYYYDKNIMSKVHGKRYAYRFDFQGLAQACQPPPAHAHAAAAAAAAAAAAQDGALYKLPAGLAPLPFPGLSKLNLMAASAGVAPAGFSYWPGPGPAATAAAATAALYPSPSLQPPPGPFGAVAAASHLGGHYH
Particulars: protein: recombinant; tags: N-terminal GST; dsDNA, one strand shown. In short, it runs like this:
(§1)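 In yeast, human transcription factors were expressed with a GST fusion, then pulled down on glutathione beads and given DNA barcodes. Pooled with a tag-only sample, they were exposed to 200 nmole of a 16-mer random double-stranded DNA library (Tris/NaCl/DTT/glycerol buffer, room temperature, 30 min), washed, crosslinked with 0.1% formaldehyde, proximity-ligated using BsaI/T4 ligase for 1 h at 37 °C, PCR-amplified and read on an Illumina NextSeq500. Each hexamer's frequency of reads for a factor, divided by the matching frequency for the tag-only sample, gives the binding signal.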

The next assay deals with ETV5 (Homo sapiens, UniProt P41161 1-510). The following applies: protein: recombinant; tags: N-terminal GST; dsDNA, one strand shown. In a few lines:
as §1

The target of another assay is HSF1 (Homo sapiens, UniProt Q00613 1-529). The following applies: protein: recombinant; tags: N-terminal GST; chain copies: 3; dsDNA, one strand shown. In a few lines:
as §1

Another assay concerns the target T2, SPIC (Homo sapiens, UniProt Q8N5J4 1-248).
T2 sequence: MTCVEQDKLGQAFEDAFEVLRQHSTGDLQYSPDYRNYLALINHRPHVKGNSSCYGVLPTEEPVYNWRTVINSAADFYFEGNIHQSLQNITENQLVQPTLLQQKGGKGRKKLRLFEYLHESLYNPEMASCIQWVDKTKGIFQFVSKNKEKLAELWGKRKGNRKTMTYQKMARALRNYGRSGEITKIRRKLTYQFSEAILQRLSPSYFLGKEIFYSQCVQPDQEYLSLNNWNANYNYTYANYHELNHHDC
Particulars: protein: recombinant; tags: N-terminal GST; dsDNA, one strand shown. In a few lines: as §1

The target of the next assay is ELF4 (Homo sapiens, UniProt Q99607 1-663). The following applies: protein: recombinant; tags: N-terminal GST; dsDNA, one strand shown. In short, it runs like this: as §1
Sequence of ELF4 (Q99607 whole entry): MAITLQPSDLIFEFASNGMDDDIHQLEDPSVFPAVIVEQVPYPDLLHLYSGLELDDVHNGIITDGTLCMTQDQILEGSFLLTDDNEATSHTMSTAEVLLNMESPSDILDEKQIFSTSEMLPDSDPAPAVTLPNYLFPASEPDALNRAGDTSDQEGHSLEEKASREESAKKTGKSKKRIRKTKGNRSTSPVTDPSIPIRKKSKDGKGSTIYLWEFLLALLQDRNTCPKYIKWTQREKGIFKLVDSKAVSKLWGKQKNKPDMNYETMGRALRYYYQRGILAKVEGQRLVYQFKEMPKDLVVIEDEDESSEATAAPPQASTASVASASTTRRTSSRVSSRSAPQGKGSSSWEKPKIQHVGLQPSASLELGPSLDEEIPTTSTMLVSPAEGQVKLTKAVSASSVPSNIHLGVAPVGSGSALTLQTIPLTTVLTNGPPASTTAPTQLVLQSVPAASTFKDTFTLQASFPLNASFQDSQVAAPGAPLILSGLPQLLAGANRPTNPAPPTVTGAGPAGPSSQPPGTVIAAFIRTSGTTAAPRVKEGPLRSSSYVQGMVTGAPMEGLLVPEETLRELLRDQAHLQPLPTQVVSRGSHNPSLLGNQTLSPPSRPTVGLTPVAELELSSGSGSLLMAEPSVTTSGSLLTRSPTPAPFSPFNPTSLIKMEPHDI
The next assay addresses T3, ELK4 (Homo sapiens, UniProt P28324-2 1-405).
T3 sequence: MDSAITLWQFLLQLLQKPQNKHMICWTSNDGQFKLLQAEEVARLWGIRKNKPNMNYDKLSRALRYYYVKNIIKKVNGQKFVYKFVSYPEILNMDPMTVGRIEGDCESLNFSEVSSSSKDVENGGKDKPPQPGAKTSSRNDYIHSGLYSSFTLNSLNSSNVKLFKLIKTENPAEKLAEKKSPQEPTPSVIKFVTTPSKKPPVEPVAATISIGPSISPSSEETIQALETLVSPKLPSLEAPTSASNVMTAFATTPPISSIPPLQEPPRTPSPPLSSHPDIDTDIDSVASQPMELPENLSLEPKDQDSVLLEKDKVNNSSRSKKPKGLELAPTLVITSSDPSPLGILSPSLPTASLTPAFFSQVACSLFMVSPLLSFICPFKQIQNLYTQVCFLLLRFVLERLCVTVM
Particulars: protein: recombinant; tags: N-terminal GST; dsDNA, one strand shown. In short, it runs like this:
as §1

A further assay has as its target T4, ETV2 (Homo sapiens, UniProt O00321 1-342).
T4 sequence: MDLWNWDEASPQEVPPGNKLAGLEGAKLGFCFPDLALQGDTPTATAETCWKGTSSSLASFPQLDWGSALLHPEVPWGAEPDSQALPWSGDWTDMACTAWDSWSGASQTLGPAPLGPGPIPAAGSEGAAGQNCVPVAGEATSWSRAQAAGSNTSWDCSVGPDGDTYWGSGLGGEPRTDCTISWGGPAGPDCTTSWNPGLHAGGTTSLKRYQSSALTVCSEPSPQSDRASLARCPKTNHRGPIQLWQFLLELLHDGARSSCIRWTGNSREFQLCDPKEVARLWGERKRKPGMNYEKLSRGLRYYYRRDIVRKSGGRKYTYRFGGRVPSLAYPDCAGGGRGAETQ
The following applies: protein: recombinant; tags: N-terminal GST; dsDNA, one strand shown. In a few lines:
as §1

In a further assay the target is T5, ELF3 (Homo sapiens, UniProt P78545 1-371).
T5 sequence: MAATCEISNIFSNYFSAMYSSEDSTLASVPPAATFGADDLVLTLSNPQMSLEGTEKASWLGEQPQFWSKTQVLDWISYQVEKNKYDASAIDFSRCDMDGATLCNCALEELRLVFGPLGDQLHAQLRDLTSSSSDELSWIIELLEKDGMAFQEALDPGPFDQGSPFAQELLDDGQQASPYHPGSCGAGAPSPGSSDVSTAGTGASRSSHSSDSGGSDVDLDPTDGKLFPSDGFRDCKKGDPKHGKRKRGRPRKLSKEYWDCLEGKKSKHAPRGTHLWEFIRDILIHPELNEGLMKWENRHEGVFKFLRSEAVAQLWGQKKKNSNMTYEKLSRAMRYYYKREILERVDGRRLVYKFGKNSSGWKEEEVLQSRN
Particulars: protein: recombinant; tags: N-terminal GST; dsDNA, one strand shown. In short, it runs like this: as §1

The next assay addresses CRX (Homo sapiens, UniProt O43186 1-299). The following applies: protein: recombinant; tags: N-terminal GST; dsDNA, one strand shown. In short, it runs like this:
as §1

A further assay concerns the target ETV1 (Homo sapiens, UniProt P50549 1-477). The following applies: protein: recombinant; tags: N-terminal GST; dsDNA, one strand shown. In a few lines:
as §1

The next assay deals with T6, ERF (Homo sapiens, UniProt P50548 1-548).
T6 sequence: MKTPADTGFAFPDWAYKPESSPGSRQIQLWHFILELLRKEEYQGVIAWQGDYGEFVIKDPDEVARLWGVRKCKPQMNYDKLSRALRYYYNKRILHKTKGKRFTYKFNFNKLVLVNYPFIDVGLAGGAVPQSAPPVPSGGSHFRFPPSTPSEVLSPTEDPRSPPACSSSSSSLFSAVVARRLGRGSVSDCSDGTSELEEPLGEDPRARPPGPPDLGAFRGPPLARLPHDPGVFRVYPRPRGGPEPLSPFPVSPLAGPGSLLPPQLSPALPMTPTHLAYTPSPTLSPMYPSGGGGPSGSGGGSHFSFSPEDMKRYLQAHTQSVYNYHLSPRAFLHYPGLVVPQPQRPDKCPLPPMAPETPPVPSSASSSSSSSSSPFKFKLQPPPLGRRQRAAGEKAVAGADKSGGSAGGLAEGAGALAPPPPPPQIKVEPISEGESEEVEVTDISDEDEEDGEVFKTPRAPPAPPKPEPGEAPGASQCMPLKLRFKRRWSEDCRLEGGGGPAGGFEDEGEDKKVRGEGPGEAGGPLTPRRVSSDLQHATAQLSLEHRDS
Particulars: protein: recombinant; tags: N-terminal GST; dsDNA, one strand shown. In short, it runs like this:
as §1

The next assay has as its target T7, ETV3L (Homo sapiens, UniProt Q6ZN32 1-361).
T7 sequence: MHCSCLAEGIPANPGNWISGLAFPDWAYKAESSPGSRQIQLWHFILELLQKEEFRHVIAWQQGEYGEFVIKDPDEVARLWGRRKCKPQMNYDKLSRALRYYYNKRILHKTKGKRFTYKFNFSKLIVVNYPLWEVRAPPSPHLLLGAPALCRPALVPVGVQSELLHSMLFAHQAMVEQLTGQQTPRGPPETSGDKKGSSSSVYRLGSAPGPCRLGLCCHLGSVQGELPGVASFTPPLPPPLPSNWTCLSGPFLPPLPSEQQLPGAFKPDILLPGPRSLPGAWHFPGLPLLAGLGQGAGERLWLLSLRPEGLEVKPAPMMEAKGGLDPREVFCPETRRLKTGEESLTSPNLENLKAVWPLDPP
Particulars: protein: recombinant; tags: N-terminal GST; dsDNA, one strand shown. In short, it runs like this: as §1

For a further assay, the target named is T8, ETS2 (Homo sapiens, UniProt P15036 1-469).
T8 sequence: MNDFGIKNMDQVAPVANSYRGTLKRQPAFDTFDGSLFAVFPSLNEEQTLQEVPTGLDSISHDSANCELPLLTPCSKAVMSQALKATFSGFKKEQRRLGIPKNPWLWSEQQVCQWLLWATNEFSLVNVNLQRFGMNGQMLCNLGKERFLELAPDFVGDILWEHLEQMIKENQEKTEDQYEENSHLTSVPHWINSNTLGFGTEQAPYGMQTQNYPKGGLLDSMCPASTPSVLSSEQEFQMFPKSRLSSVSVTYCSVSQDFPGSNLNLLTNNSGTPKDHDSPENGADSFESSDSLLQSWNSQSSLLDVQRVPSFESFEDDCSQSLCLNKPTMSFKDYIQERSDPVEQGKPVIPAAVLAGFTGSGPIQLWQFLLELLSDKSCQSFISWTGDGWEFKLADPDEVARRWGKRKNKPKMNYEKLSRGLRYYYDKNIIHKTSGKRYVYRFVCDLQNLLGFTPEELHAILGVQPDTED
The following applies: protein: recombinant; tags: N-terminal GST; dsDNA, one strand shown. In short, it runs like this: as §1

Another assay concerns the target T9, SPDEF (Homo sapiens, UniProt O95238 1-335).
T9 sequence: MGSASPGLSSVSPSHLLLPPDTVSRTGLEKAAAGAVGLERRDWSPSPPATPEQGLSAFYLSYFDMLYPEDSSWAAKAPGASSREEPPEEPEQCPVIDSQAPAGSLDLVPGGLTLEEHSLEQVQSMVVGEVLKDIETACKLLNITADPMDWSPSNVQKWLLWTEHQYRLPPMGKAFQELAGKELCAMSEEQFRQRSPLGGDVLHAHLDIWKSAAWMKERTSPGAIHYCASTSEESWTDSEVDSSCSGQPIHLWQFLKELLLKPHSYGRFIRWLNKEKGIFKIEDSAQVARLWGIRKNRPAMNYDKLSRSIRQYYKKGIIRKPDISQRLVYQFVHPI
The following applies: protein: recombinant; tags: N-terminal GST; dsDNA, one strand shown. In short, it runs like this: as §1

Another assay deals with T10, ETV7 (Homo sapiens, UniProt Q9Y603 1-341).
T10 sequence: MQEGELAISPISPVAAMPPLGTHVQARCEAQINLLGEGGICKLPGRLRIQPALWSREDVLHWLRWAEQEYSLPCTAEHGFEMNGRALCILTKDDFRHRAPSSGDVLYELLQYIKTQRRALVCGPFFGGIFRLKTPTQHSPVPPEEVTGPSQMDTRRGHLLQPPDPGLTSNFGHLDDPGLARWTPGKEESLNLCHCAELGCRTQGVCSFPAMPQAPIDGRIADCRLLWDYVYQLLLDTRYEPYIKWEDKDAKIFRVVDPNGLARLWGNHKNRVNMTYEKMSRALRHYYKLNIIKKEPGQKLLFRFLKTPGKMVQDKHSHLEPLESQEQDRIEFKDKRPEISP
The following applies: protein: recombinant; tags: N-terminal GST; dsDNA, one strand shown. In a few lines:
as §1

A further assay has as its target T11, ELF5 (Homo sapiens, UniProt Q9UKW6-2 1-255).
T11 sequence: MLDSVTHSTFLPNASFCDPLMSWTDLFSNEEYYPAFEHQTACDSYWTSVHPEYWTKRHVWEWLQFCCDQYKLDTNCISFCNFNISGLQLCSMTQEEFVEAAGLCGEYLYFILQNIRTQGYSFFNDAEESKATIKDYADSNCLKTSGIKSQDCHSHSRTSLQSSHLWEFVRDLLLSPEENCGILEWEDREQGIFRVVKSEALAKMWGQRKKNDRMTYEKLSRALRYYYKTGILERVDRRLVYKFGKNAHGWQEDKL
The following applies: protein: recombinant; tags: N-terminal GST; dsDNA, one strand shown. In short, it runs like this:
as §1

The target in the next assay is T12, ETV3 (Homo sapiens, UniProt P41162-2 1-143).
T12 sequence: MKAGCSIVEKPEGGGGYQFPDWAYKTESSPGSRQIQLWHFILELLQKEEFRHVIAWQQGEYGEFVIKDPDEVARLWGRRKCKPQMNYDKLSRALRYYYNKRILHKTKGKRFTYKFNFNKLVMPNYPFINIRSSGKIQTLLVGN
Particulars: protein: recombinant; tags: N-terminal GST; dsDNA, one strand shown. In a few lines:
as §1

Another assay addresses ETV6 (Homo sapiens, UniProt P41212 1-452). The following applies: protein: recombinant; tags: N-terminal GST; dsDNA, one strand shown. In short, it runs like this:
as §1

Sequence of ETV5 (P41161 whole entry): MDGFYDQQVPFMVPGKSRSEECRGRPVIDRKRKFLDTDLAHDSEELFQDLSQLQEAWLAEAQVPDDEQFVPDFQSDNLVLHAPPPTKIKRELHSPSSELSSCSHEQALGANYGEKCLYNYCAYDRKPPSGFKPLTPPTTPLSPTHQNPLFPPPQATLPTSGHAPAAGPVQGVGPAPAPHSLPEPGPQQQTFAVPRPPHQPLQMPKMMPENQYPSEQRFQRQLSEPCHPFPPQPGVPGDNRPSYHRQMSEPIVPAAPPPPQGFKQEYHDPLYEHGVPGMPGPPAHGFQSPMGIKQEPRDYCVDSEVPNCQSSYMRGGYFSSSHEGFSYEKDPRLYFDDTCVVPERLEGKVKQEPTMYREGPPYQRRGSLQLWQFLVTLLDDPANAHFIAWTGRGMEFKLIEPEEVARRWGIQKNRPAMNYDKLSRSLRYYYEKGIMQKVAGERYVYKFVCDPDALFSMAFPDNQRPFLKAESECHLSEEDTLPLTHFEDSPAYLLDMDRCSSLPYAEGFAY
Sequence of ETV6 (P41212 whole entry): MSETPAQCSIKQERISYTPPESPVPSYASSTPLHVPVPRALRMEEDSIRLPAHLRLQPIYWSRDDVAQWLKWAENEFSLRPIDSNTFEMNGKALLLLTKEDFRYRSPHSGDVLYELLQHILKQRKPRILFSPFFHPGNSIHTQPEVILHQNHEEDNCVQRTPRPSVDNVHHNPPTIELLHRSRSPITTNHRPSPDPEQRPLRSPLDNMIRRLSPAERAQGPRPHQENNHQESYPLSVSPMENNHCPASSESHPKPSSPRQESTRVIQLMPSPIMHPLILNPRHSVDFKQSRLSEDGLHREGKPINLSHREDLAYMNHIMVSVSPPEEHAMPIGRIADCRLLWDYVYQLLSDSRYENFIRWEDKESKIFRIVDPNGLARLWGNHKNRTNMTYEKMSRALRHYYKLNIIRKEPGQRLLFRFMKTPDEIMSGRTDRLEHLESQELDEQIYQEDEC
Sequence of CRX (O43186 whole entry): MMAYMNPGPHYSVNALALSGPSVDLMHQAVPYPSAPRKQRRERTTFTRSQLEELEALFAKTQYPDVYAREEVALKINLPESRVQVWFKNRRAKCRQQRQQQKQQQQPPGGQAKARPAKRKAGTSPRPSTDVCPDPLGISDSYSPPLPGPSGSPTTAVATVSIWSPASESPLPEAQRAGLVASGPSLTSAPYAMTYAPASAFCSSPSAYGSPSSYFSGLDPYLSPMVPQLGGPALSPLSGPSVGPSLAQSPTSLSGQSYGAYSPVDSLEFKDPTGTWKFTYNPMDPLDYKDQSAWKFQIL
Sequence of ETV1 (P50549 whole entry): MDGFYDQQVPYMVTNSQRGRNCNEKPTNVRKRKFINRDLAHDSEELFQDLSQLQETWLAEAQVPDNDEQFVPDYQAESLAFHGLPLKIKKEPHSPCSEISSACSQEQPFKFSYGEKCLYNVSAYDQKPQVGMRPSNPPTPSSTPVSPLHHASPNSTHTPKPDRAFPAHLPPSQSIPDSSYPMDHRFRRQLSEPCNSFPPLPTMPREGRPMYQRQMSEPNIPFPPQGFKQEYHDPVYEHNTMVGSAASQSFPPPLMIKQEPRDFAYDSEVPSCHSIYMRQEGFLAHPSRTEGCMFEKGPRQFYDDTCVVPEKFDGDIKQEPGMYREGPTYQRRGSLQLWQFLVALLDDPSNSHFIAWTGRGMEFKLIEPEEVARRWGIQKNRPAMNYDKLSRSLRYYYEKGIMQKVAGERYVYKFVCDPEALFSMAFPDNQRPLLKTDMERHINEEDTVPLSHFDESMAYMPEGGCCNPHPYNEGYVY
Sequence of HSF1 (Q00613 whole entry): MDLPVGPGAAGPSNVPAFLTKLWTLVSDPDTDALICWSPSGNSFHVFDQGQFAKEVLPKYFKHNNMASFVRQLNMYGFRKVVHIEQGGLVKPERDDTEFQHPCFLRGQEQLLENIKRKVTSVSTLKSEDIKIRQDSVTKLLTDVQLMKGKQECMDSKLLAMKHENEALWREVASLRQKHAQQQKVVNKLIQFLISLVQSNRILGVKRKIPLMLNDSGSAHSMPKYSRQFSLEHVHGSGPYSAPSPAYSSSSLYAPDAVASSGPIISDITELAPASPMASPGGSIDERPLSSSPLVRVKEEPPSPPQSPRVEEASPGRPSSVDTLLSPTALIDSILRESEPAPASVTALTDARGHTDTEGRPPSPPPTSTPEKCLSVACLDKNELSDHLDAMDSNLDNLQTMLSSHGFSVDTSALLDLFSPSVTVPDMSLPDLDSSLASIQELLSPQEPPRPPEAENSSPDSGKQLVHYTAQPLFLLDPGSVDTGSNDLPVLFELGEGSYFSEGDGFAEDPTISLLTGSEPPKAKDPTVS

AATATG: the binding signal with FEV was 1.12 fold enrichment (6-mer frequency, TF over GST control); with ETV5, 1.2 fold enrichment (6-mer frequency, TF over GST control); in the assay with HSF1, 1.12 fold enrichment (6-mer frequency, TF over GST control); with SPIC it was 1.28 fold enrichment (6-mer frequency, TF over GST control); with ELF4, 1.16 fold enrichment (6-mer frequency, TF over GST control); in the assay with ELK4, 1.18 fold enrichment (6-mer frequency, TF over GST control). Besides, the binding signal was 1.07 fold enrichment (6-mer frequency, TF over GST control) with ETV2; 1.21 fold enrichment (6-mer frequency, TF over GST control) in the assay with ELF3; 1.1 fold enrichment (6-mer frequency, TF over GST control) with CRX; 1.13 fold enrichment (6-mer frequency, TF over GST control) with ETV1; 1.07 fold enrichment (6-mer frequency, TF over GST control) with ERF; 1.15 fold enrichment (6-mer frequency, TF over GST control) in the assay with ETV3L. Besides, the binding signal was 1.15 fold enrichment (6-mer frequency, TF over GST control) in the assay with ETS2; 1.08 fold enrichment (6-mer frequency, TF over GST control) in the assay with SPDEF; 1.21 fold enrichment (6-mer frequency, TF over GST control) with ETV7; 1.1 fold enrichment (6-mer frequency, TF over GST control) with ELF5; 1.14 fold enrichment (6-mer frequency, TF over GST control) in the assay with ETV3; 1.14 fold enrichment (6-mer frequency, TF over GST control) with ETV6.
